Results filed as inconclusive are left out. Entries that show only a call come without a potency. A number with no mark means an inactive call. Calls of active or inactive are those of the source. Calls follow the shape of the dose curve; as a rule, active = well fitted cell-killing curve with a large enough effect; inconclusive = small, poorly fitted or top-dose-only effect; inactive = no such curve, though single readings can be large or run the other way.
Assay: qHTS of pediatric cancer cell lines to identify multiple opportunities for drug repurposing: Primary screen for MG 63 (6-TG R) cells (AID 1347105); also: nearly all actives have a fitted effect of over 50% in size
Conditions: MG 63 (6-TG R) viability, CellTiter-Glo, 48 h; series mostly up to 46 µM
Description: Drug repurposing or repositioning has been offered as a strategy for drug development in oncology programs. This approach has special potential for childhood cancers and other rare or orphan diseases, where the expected return on new drug development has been a disincentive to pharmaceuticals. […] In this project we exploit the poly-pharmacology of drugs to discover new indications via phenotypic screening of a panel of 19 well-characterized cell lines derived from solid tumors seen in children and adolescents. The goal is to identify approved drugs with previously unrecognized anticancer properties that has the potential to reveal new mechanisms and biological processes involved in carcinogenesis or drug resistance. We employed a titration-based paradigm (quantitative high-throughput screening or qHTS), where all compounds were tested at multiple concentrations for their effect on cell viability. Concentration-response curves (CRCs) were derived directly from the primary screen, and both potency and efficacy values were used to identify compounds with robust bioactivity profiles. We screened the NIH Chemical Genomics Center (NCGC) Pharmaceutical Collection (NPC) and Mechanism Interrogation Plate (MIPE) small molecule collections of approved and investigational compounds against these cell lines; and measured metabolically active cells after 48 hours of compound treatment as a proxy for cell viability. […] Assay Submitter: Nathalia J. Martinez, National Center for Advancing Translational Sciences, National Institutes of Health, Rockville, MD, USA; email: natalia.martinez@nih.gov Shen, M et al. Quantitative high-throughput phenotypic screening of pediatric cancer cell lines identifies multiple opportunities for drug repurposing. Oncotarget 2017 Dec 19;9(4):4758-4772. PMID 29435139.
The cells were obtained from University of North Carolina (UNC), Pediatric Preclinical Testing Program (PPT), and Coriell Institute (CI). qHTS cell viability assay: Cells were assayed in growth media at a density of 500-1,000 cells/well. Five microliters of cells were dispensed into 1,536-well, white, solid-bottom, TC-treated plates (Greiner Bio One) using a multidrop dispenser and incubated at 37 degrees C, 5% CO2, under a humidified atmosphere for 5 hours. Twenty-three nanoliters of compounds and controls (neutral control DMSO or positive control bortezomib at final concentration of 2.3 µM) were subsequently transferred by Kalypsys pintool. For primary screens, the MIPE collection was tested at 11-point dilutions (final concentrations range from 0.78 nM to 46 µM) and the NPC collection at 8-point dilutions (final concentrations range from 0.59 nM to 46 µM). Compounds tested in follow-up screens were assayed at 11-point dilutions. Cells were incubated for 48 hours, followed by addition of 3 µL of CellTiter-Glo (Promega). After a 15 min incubation at room temperature, samples were analyzed for luminescence intensity using a ViewLux High-throughput CCD imager equipped with clear filters.

SMILES	Potency	activity change, negative = cytotoxic
CCN(Cc1ccncc1)C(=O)C(CO)c1ccccc1 (stereo not given)	inactive	
CC(=O)[C@@]1(O)CC[C@H]2[C@@H]3CCC4=CC(=O)CC[C@]4(C)[C@H]3CC[C@@]21C	inactive	
CCCCCN(CCCCC)C(=O)C(CCC(=O)O)NC(=O)c1ccc(Cl)c(Cl)c1 (stereo not given)	inactive	
CCN(CC)CCNC(=O)c1cc(S(C)(=O)=O)ccc1OC	inactive	
CC(C)(C)NCC(O)c1cc(O)cc(O)c1 (stereo not given)	inactive	
CCN(CC)CCCN(c1ccccc1)C1Cc2ccccc2C1	inactive	
CN(C)CCOC(=O)COc1ccc(Cl)cc1	inactive	
NC(N)=NC(=O)Cc1c(Cl)cccc1Cl	inactive	
Cc1ccc(/C(=C\CN2CCCC2)c2ccccn2)cc1	inactive	
CCOC(=O)c1cnc2c(cnn2CC)c1NN=C(C)C	inactive	
O=C1CC2(CCCC2)CC(=O)N1CCCCN1CCN(c2ncccn2)CC1	inactive	
CCn1ccnc1CC1COc2ccccc2O1 (stereo not given)	inactive	
Nc1c2c(nc3ccccc13)CCCC2O (stereo not given)	inactive	
Cc1ccc(S(=O)(=O)NC(=O)NN2CCCCCC2)cc1	inactive	
COc1cc(C(=O)OCCCN2CCCN(CCCOC(=O)c3cc(OC)c(OC)c(OC)c3)CC2)cc(OC)c1OC	inactive	
CCCN(CCC)C(=O)C(CCC(=O)O)NC(=O)c1ccccc1 (stereo not given)	inactive	
CN(C)C(=O)Oc1ccc[n+](C)c1	inactive	
O=C(O)CN(CCN(CC(=O)O)CC(=O)O)CCN(CC(=O)O)CC(=O)O	inactive	
COC(=O)C1=C(C)NC(C)=C(C(=O)OC(C)(C)CN(C)CCC(c2ccccc2)c2ccccc2)C1c1cccc([N+](=O)[O-])c1 (stereo not given)	inactive	
CCN(CC)CCOCCOC(=O)C1(c2ccccc2)CCCC1	inactive	

SMILES	Potency	activity change, negative = cytotoxic
CC(=O)Nc1nnc(S(N)(=O)=O)s1	inactive	
CC(N=C(NC#N)Nc1ccncc1)C(C)(C)C (stereo not given)	inactive	
NCCCNCCSP(=O)(O)O		-7.37% [at 9.22 µM]
CCn1cc(C(=O)O)c(=O)c2cc3c(cc21)OCO3	inactive	
O=C(O)CP(=O)(O)O	inactive	
NC(=O)N1c2ccccc2C=Cc2ccccc21	inactive	
CCN(CC)CC(=O)Nc1c(C)cccc1C	inactive	
CN=C(NC#N)NCCSCc1nc[nH]c1C	inactive	
C[C@]12C=CC(=O)C=C1CC[C@H]1[C@@H]3C[C@@H](O)[C@](O)(C(=O)CO)[C@@]3(C)C[C@H](O)[C@@]12F	inactive	
CCC(=O)c1ccc2c(c1)N(CCCN(C)C)c1ccccc1S2	inactive	
c1cnc(N2CCN(Cc3ccc4c(c3)OCO4)CC2)nc1	inactive	
NC(N)=N/N=C/c1c(Cl)cccc1Cl	inactive	
CN(C)CCN(Cc1cccs1)c1ccccn1	inactive	
CC(C)NNC(=O)c1ccncc1	inactive	
NS(=O)(=O)c1cc2c(cc1Cl)NC(C1CC3C=CC1C3)NS2(=O)=O (stereo not given)	inactive	
COC(=O)[C@@H](N)Cc1ccc(O)c(O)c1	inactive	
CN1C[C@H](C(=O)N[C@]2(C)O[C@@]3(O)[C@@H]4CCCN4C(=O)[C@H](Cc4ccccc4)N3C2=O)C[C@@H]2c3cccc4[nH]cc(c34)C[C@H]21	inactive	
CN(C)CCCN1c2ccccc2Sc2ccccc21	inactive	
COCCCC/C(=N\OCCN)c1ccc(C(F)(F)F)cc1	inactive	
CCN1CCC[C@H]1CNC(=O)c1c(O)c(Cl)cc(Cl)c1OC	inactive	

From PubChem BioAssay (NCATS)
